Vaccinia pol inh: vaccinia E9 polymerase processive synthesis inhibitors, primary screen, biochemical, absorbance. Vaccinia virus DNA polymerase (E9) processive complex. in vitro processive DNA synthesis, absorbance read-out; stronger effect = lower value. normalized absorbance, % (concentration not given with the values). 46,000 compounds, 0.94% hits. AID 493162, 2011; in the data active = normalized absorbance mostly below about 85%, no sharp cut-off; inactive = mostly above about 86%
Large screens that a line does not name were inactive. This excerpt belongs to a sample that is enriched for hits.

CCn1cc(CN(C(=O)Nc2cccc(OC)c2)C2CCCCC2)c2ccccc21	none
CCOC(=O)Nc1ccc(Br)cc1C(NCC(=O)OC)c1ccccc1 (stereo not drawn)	none
COc1cccc2sc(NC(=O)c3ccccc3Cl)nc12	none
O=c1cc(-c2cc(Cl)cc3c2OCOC3)oc2ccc(F)cc12	none
O=C(O)CCc1nnc2ccc(Cl)nn12	none
Cc1c(Cl)cccc1NC1=NS(=O)(=O)c2ccccc21	none
Nc1sc2c(c1-c1nc3ccccc3s1)CCC2	none
Cc1nnsc1C(=O)N1CCN(C2c3ccccc3-c3ccccc32)CC1	none
Cc1ccc(/C=C2\N=C(c3ccccc3)OC2=O)o1	none
O=C(O)c1ccccc1C(=O)N1CCN(C2c3ccccc3-c3ccccc32)CC1	Vaccinia pol inh 73.6
CCN(CC)C(=O)NCc1noc2ccccc12	none
CCS(=O)(=O)N1CCN=C1SCc1cccc2ccccc12	Vaccinia pol inh 28.8
Cc1ccccc1NC1=NCCS1	none
OC1(c2ccccc2)C2CC3CC(C2)CC1C3 (stereo not drawn)	none
Cc1cc(C)n(C(=O)CCNC(=O)c2ccccc2)n1	none
COC(CNC(=O)c1ccc2c(c1)N(Cc1ccc(Cl)cc1)CCS2)OC	none
CSc1nnc(CSc2ncccn2)n1CCc1ccccc1	none
CN(C)CCCn1cc(C2=C(c3c[nH]c4ccccc34)C(=O)NC2=O)c2ccccc21	Vaccinia pol inh 67.5
COc1ccc(Cc2nc(-c3ccc(Br)cc3)no2)cc1	none
O=C(NCc1cc2ccccc2s1)c1ccccc1N1CCOCC1	none
CCOC(=O)c1cnc2ccc(F)cc2c1NCc1cccnc1	none
O=C(Cc1ccccc1)NCCO	none
CCSC1=NCCN1S(=O)(=O)c1ccccc1	none
c1ccc(-c2nsc(NC3Cc4ccccc4C3)n2)cc1	none
Cc1c(O)ccc(-c2n[nH]c(C(F)(F)F)c2Oc2ccccc2)c1O	none
CCN(CC)c1ccc(C(=O)OCC(=O)N2C(C)CCCC2C)cc1 (stereo not drawn)	none
CCCN(CCC)C(=O)c1ccc2c(Cl)c3c(nc2c1)CCCC3	none
N#Cc1ccc(-c2cc(C(F)(F)F)ccc2Cl)o1	none
CC1CN=C(N(C(=O)Nc2ccccc2)c2ccc(OC(F)(F)F)cc2)S1 (stereo not drawn)	none
CCNc1nc(SCC(=O)NC(=O)NCc2ccccc2)nc2sc3c(c12)CCN(C)C3	none
O=C(O)c1cccc(-c2ccc(/C=C3/SC(=O)N(c4ccccc4)C3=O)o2)c1	none
CCN1CN=C(SCc2cccc(C#N)c2)NC1	none
O=C(CCC1CCCC1)Nc1ccc(-c2nnc3n2CCCCC3)cc1	none
CN(Cc1ccccc1)C(=O)CNc1ccc(Br)cc1	none
N#CC1=C(SCC(=O)Nc2ccc(F)cc2)NC(=O)CC1c1ccc(F)cc1 (stereo not drawn)	none
CC(Oc1ccccc1)C(=O)NC1C(=O)N2C(C(=O)O)C(C)(C)S[C@H]12 (stereo partly drawn)	none
COC(C)(OCCn1c2ccccc2c2ccccc21)c1ccccc1 (stereo not drawn)	none
CCOC(=O)c1cccc2c1-c1ccccc1C2=O	none
O=C(O)CCSC(=S)N1CCCC1	none
Nc1ccc2nc(CCC(=O)O)[nH]c2c1	none
COc1ccc2c(c1OC)CN(C)CCc1cc3c(cc1C(O)C2)OCO3 (stereo not drawn)	none
CC1=C(N(C)c2ccccc2)C(=O)N(C2CCCCC2)C1	none
NNc1ccc(Br)cc1	Vaccinia pol inh 54.0
Cc1[nH]n(-c2cccc(Cl)c2)c(=O)c1N=O	Vaccinia pol inh 67.3
Cc1[nH]n(-c2ccccc2)c(=O)c1C=Nc1cccc(N)c1	none
COc1ccc2cc3[n+](cc2c1OC)CCc1cc2c(cc1-3)OCO2	Vaccinia pol inh 81.7
N#C/C(=C\c1ccc(C(F)(F)F)cc1)c1c[nH]c2ccccc12	none
COc1ccccc1C1CCN(C(=O)CSCc2cccc3ccccc23)CC1	none
O=C(NCc1nc2ccccc2n1Cc1ccc(Cl)cc1)c1ccccc1	none
CCS(=O)(=O)N1CCN=C1SCc1ccccc1C	Vaccinia pol inh 78.5
CCn1cc(CCC(=O)NCc2ccco2)c2ccccc21	none
COc1ccc(CNC(=O)c2ccc3nc(N4CCOCC4)sc3c2)cc1	none
CCOC(=O)c1cc(-c2ccccc2)[nH]c1N1CCCC1	none
COc1cccc(C2(c3ccc(O)cc3)CCCC2)c1	none
COc1ccc2c(OC)ccc3c2c1C=CC3=O	Vaccinia pol inh 56.2
CC(C)C1Cc2c(sc3nc(SCc4ccc(Cl)c(Cl)c4)nc(N)c23)CO1 (stereo not drawn)	none
CC1CCCN(CCCNC(=O)c2coc3nc4ccccc4nc23)C1 (stereo not drawn)	Vaccinia pol inh 60.3
O=C1NC(=Nc2cccc(C(=O)O)c2)S/C1=C/c1ccc(-c2ccc(C(=O)O)cc2)o1	Vaccinia pol inh 29
Cc1ccc(/C=C2/C=CC(=O)O2)o1	Vaccinia pol inh 82
CC1CC1C(=O)OCC(=O)Nc1cccc(Cl)c1 (stereo not drawn)	none
Clc1cccc(CSc2nnc3ccccn23)c1	none
O=C1CC(=O)CC(c2c(F)cccc2Cl)C1	none
c1ccc(-c2cn3c4ccccc4n(CCN4CCCCC4)c3n2)cc1	Vaccinia pol inh 59
O=C(O)c1ccc(-c2ccc(/C=C3\Sc4ccccc4C3=O)o2)cc1	none
